40 sequences from the OligoGym collection can be followed below.
Further: reference of the scale not given here.

One assay has as its target KIF25. Kind of assay: pooled miR-30 sensor sort-seq; sequence = guide strand. The settings on record: shRNA.
TTGTAAACTTCCACTATGGAGA gave a sensor-assay potency score (higher = more potent) of -0.609.
Same read-out and setting: the value for TAACACAAACATTGTACCCATC was -0.837; that for AGAATCACCAGTAACTTCGCAT was -0.565; that for TAGAGTCACCGTAATTATCAGG was -1.12.
Still for that read-out and setting: the value for TAACTTCGCATCGCCTCCGAGG was -1.63; that for AACCTCTGTCCGTCCATCCTTG was -0.841.
On the same count and under the same terms, the value for ATAACACAAACATTGTACCCAT was 0.237; that for TATAGCTCTTTCCGCTGCCCGT was -1.1.
Sequence TTATTGTAAACTTCCACTATGG showed a sensor-assay potency score (higher = more potent) of -0.569.
The sequence ATTATTGTAAACTTCCACTATG gave a sensor-assay potency score (higher = more potent) of -0.786.

In a further assay the target is KIF26A. The assay is described as above. The note with it: shRNA.
Turning to ATCTCGTACACCTTGATCTCGA, the sensor-assay potency score (higher = more potent) was -0.604.
The sequence TCAAACTCATCATTGATGCTGC registered a sensor-assay potency score (higher = more potent) of 0.23.
Same read-out and setting: for TTGTCCTTGGTCTTGGAGGCGG the value was -1.26.
Still for that read-out and setting: for TTCTTGGGGGACTTGAGGCTGC the value was -0.669; for TAGCTTGTCGAGAAGCAGGGCA, -0.503; for TCATCGATCTCGTACACCTTGA, -0.779.
In turn, TTGAGCTCCACCAGCTTCGTGT registered a sensor-assay potency score (higher = more potent) of -0.457.
Same read-out and setting: for TCGCTTGAGCTCCACCAGCTTC the value was -1.81.
On the same count and under the same terms, for TCGAAGGCAAACATCTTGGGAA the value was 0.12.
On the same count and under the same terms, for TACTGGTAGACGTGCAGCGTGA the value was -1.25.
TACACCTTGATCTCGAACGGCT showed a sensor-assay potency score (higher = more potent) of -0.449.
Same read-out and setting: for TGTGCTGCTTCTACCTTGCTGG the value was -0.279.

The target of the next assay is KIF2C. Described as above. The settings on record: shRNA.
With TGAACCTGTAGACAACTTCATT, the sensor-assay potency score (higher = more potent) was -1.25.
The same measure, in the same setting: for TTGCTGTATGATCTCCTTGAGC the value was -1.21.
The same measure, in the same setting: for TTGGAGTTGACGGATCTCCGTT the value was -0.171; for TAACACAGACACATATTCTGTG, 0.393; for TTGCTCTTCCATCTCCTCGCTG, -0.535.
In turn, TTCAAAGATTGTCTGTACCAGT showed a sensor-assay potency score (higher = more potent) of -0.672.
On the same count and under the same terms, for TTCTCCAAGTTCACAGTCCTTA the value was -0.384; for TTCTGTTTCCATTTGAATCAAC, -0.604; for TATGTGTCTTGCCACTTCCTGT, -0.789.
Still for that read-out and setting: the value for TTTCTTGGCCAATTCTTGCTTA was 0.0812; that for TTTGTCTGCTAGCCTGCTCTTC was -1.15.

A further assay concerns the target KIR2DL5B. Described as above. The settings on record: shRNA.
With TTTTGTTGTAGAGCTCAGGGAC, the sensor-assay potency score (higher = more potent) was found to be 0.231.
TTTGTCTGTGTGAAAACGCAGT had a sensor-assay potency score (higher = more potent) of -0.271.
The same measure, in the same setting: the value for TTGAAGAGTTTCCTGTGACAGA was -0.517.
On the same count and under the same terms, the value for ACAAGCAGTGGGTCACTCGGGT was -0.672; that for TACATGTCAAATGAGCTCCTGG was -0.149.
Same read-out and setting: the value for TTGATCATCAGAGTCCTCCCTG was 0.731.
As for TTGTACAGACTGAAGATGGTAA, the sensor-assay potency score (higher = more potent) is -0.188.
